# What was measured:
# Test in all cases: PBM; 200 nM protein, PBS
# Details in all cases: dsDNA, one strand shown
# HESX1 [1] = target: HESX1 (Homo sapiens, UniProt Q9UBX0 95-180, R165K)
# SHOX [2] = target: SHOX (Homo sapiens, UniProt O15266 103-189)
# ALX4 = ALX4 (Homo sapiens, UniProt Q9H161 200-286, Q225E)
# HESX1 [3] = target: HESX1 (Homo sapiens, UniProt Q9UBX0 95-180)
# MSX2 = MSX2 (Homo sapiens, UniProt P35548 130-214, R199I)
# ALX1 [4] = target: ALX1 (Homo sapiens, UniProt Q15699 118-204, L144V)
# ALX3 [5] = target: ALX3 (Homo sapiens, UniProt O95076 139-225, N203Q)
# SHOX [6] = target: SHOX (Homo sapiens, UniProt O15266 103-189, R173C)
# ALX1 [7] = target: ALX1 (Homo sapiens, UniProt Q15699 118-204, L144R)
# ALX3 [8] = target: ALX3 (Homo sapiens, UniProt O95076 139-225)
# PROP1 [9] = target: PROP1 (Homo sapiens, UniProt O75360 56-141)
# HESX1 [10] = target: HESX1 (Homo sapiens, UniProt Q9UBX0 95-180, R109Q)
# PROP1 [11] = target: PROP1 (Homo sapiens, UniProt O75360 56-141, R99H)
# ALX3 [12] = target: ALX3 (Homo sapiens, UniProt O95076 139-225, L168Q)
# HESX1 [13] = target: HESX1 (Homo sapiens, UniProt Q9UBX0 95-180, P111T)
# ALX3 [14] = target: ALX3 (Homo sapiens, UniProt O95076 139-225, L168V)
# PROP1 [15] = target: PROP1 (Homo sapiens, UniProt O75360 56-141, F88S)
# HESX1 [16] = target: HESX1 (Homo sapiens, UniProt Q9UBX0 95-180, F115L)
# ALX1 [17] = target: ALX1 (Homo sapiens, UniProt Q15699 118-204)
# ALX3 [18] = target: ALX3 (Homo sapiens, UniProt O95076 139-225, N203S)
# ALX3 (Homo sapiens, UniProt O95076 139-225, N203S), sequence (O95076 139-225 N203S): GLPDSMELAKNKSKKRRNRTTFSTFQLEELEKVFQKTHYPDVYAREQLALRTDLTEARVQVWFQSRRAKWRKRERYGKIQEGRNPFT
# HESX1 (Homo sapiens, UniProt Q9UBX0 95-180, R109Q), sequence (Q9UBX0 95-180 R109Q): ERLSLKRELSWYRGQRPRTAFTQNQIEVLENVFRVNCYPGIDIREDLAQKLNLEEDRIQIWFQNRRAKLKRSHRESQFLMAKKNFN
# SHOX (Homo sapiens, UniProt O15266 103-189, R173C), sequence (O15266 103-189 R173C): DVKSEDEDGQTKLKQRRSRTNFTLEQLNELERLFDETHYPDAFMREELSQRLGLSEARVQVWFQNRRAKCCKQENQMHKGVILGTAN
# ALX1 (Homo sapiens, UniProt Q15699 118-204, L144R), sequence (Q15699 118-204 L144R): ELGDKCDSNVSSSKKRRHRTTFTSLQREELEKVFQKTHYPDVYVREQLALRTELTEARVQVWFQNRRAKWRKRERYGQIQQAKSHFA
# ALX1 (Homo sapiens, UniProt Q15699 118-204, L144V), sequence (Q15699 118-204 L144V): as the sequence (Q15699 118-204 L144R) above, with R27V counted along it
# ALX1 (Homo sapiens, UniProt Q15699 118-204), sequence (Q15699 118-204): as the sequence (Q15699 118-204 L144R) above, with R27L counted along it
# ALX3 (Homo sapiens, UniProt O95076 139-225, L168Q), sequence (O95076 139-225 L168Q): as the sequence (O95076 139-225 N203S) above, with L30Q, S65N counted along it
# HESX1 (Homo sapiens, UniProt Q9UBX0 95-180, P111T), sequence (Q9UBX0 95-180 P111T): as the sequence (Q9UBX0 95-180 R109Q) above, with Q15R, P17T counted along it
# HESX1 (Homo sapiens, UniProt Q9UBX0 95-180), sequence (Q9UBX0 95-180): as the sequence (Q9UBX0 95-180 R109Q) above, with Q15R counted along it
# ALX3 (Homo sapiens, UniProt O95076 139-225, L168V), sequence (O95076 139-225 L168V): as the sequence (O95076 139-225 N203S) above, with L30V, S65N counted along it
# MSX2, sequence (P35548 130-214 R199I): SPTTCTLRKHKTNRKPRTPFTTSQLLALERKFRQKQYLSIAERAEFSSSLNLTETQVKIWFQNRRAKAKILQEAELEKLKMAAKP
# PROP1 (Homo sapiens, UniProt O75360 56-141, R99H), sequence (O75360 56-141 R99H): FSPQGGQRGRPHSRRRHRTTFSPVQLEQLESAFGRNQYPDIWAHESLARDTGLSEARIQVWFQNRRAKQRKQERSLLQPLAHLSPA
# HESX1 (Homo sapiens, UniProt Q9UBX0 95-180, F115L), sequence (Q9UBX0 95-180 F115L): as the sequence (Q9UBX0 95-180 R109Q) above, with Q15R, F21L counted along it
# PROP1 (Homo sapiens, UniProt O75360 56-141), sequence (O75360 56-141): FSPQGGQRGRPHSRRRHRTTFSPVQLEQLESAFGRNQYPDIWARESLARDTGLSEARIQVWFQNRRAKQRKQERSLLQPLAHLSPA
# PROP1 (Homo sapiens, UniProt O75360 56-141, F88S), sequence (O75360 56-141 F88S): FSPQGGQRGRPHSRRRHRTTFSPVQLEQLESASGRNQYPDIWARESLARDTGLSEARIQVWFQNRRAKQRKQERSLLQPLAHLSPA
# ALX3 (Homo sapiens, UniProt O95076 139-225), sequence (O95076 139-225): as the sequence (O95076 139-225 N203S) above, with S65N counted along it
# HESX1 (Homo sapiens, UniProt Q9UBX0 95-180, R165K), sequence (Q9UBX0 95-180 R165K): as the sequence (Q9UBX0 95-180 R109Q) above, with Q15R, R71K counted along it
# SHOX (Homo sapiens, UniProt O15266 103-189), sequence (O15266 103-189): as the sequence (O15266 103-189 R173C) above, with C71R counted along it
# ALX4, sequence (Q9H161 200-286 Q225E): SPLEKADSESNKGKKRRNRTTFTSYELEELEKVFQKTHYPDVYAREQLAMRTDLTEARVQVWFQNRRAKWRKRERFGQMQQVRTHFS
# ALX3 (Homo sapiens, UniProt O95076 139-225, N203Q), sequence (O95076 139-225 N203Q): as the sequence (O95076 139-225 N203S) above, with S65Q counted along it
Sequence,binding signal (HESX1 [1]),binding signal (SHOX [2]),binding signal (ALX4),binding signal (HESX1 [3]),binding signal (MSX2),binding signal (ALX1 [4]),binding signal (ALX3 [5]),binding signal (SHOX [6]),binding signal (ALX1 [7]),binding signal (ALX3 [8]),binding signal (PROP1 [9]),binding signal (HESX1 [10]),binding signal (PROP1 [11]),binding signal (ALX3 [12]),binding signal (HESX1 [13]),binding signal (ALX3 [14]),binding signal (PROP1 [15]),binding signal (HESX1 [16]),binding signal (ALX1 [17]),binding signal (ALX3 [18])
GGCAATTA,"12.3 upbm affinity estimate (log intensity, higher = more binding, comparable within an allelic series)","11.7 upbm affinity estimate (log intensity, higher = more binding, comparable within an allelic series)","12.9 upbm affinity estimate (log intensity, higher = more binding, comparable within an allelic series)","12.4 upbm affinity estimate (log intensity, higher = more binding, comparable within an allelic series)","12.9 upbm affinity estimate (log intensity, higher = more binding, comparable within an allelic series)","11.4 upbm affinity estimate (log intensity, higher = more binding, comparable within an allelic series)","8.35 upbm affinity estimate (log intensity, higher = more binding, comparable within an allelic series)","9.38 upbm affinity estimate (log intensity, higher = more binding, comparable within an allelic series)","11 upbm affinity estimate (log intensity, higher = more binding, comparable within an allelic series)","12.2 upbm affinity estimate (log intensity, higher = more binding, comparable within an allelic series)","11.1 upbm affinity estimate (log intensity, higher = more binding, comparable within an allelic series)","8.87 upbm affinity estimate (log intensity, higher = more binding, comparable within an allelic series)","11.3 upbm affinity estimate (log intensity, higher = more binding, comparable within an allelic series)","10.3 upbm affinity estimate (log intensity, higher = more binding, comparable within an allelic series)","10.9 upbm affinity estimate (log intensity, higher = more binding, comparable within an allelic series)","9.79 upbm affinity estimate (log intensity, higher = more binding, comparable within an allelic series)","7.46 upbm affinity estimate (log intensity, higher = more binding, comparable within an allelic series)","7.6 upbm affinity estimate (log intensity, higher = more binding, comparable within an allelic series)","12 upbm affinity estimate (log intensity, higher = more binding, comparable within an allelic series)","8.36 upbm affinity estimate (log intensity, higher = more binding, comparable within an allelic series)"
CAATTAAG,"13 upbm affinity estimate (log intensity, higher = more binding, comparable within an allelic series)","12.3 upbm affinity estimate (log intensity, higher = more binding, comparable within an allelic series)","13.4 upbm affinity estimate (log intensity, higher = more binding, comparable within an allelic series)","12.9 upbm affinity estimate (log intensity, higher = more binding, comparable within an allelic series)","12.8 upbm affinity estimate (log intensity, higher = more binding, comparable within an allelic series)","11.7 upbm affinity estimate (log intensity, higher = more binding, comparable within an allelic series)","8.48 upbm affinity estimate (log intensity, higher = more binding, comparable within an allelic series)","10.1 upbm affinity estimate (log intensity, higher = more binding, comparable within an allelic series)","11.4 upbm affinity estimate (log intensity, higher = more binding, comparable within an allelic series)","12.5 upbm affinity estimate (log intensity, higher = more binding, comparable within an allelic series)","11.6 upbm affinity estimate (log intensity, higher = more binding, comparable within an allelic series)","9.81 upbm affinity estimate (log intensity, higher = more binding, comparable within an allelic series)","11.8 upbm affinity estimate (log intensity, higher = more binding, comparable within an allelic series)","10.7 upbm affinity estimate (log intensity, higher = more binding, comparable within an allelic series)","11.7 upbm affinity estimate (log intensity, higher = more binding, comparable within an allelic series)","10.2 upbm affinity estimate (log intensity, higher = more binding, comparable within an allelic series)","7.75 upbm affinity estimate (log intensity, higher = more binding, comparable within an allelic series)","7.88 upbm affinity estimate (log intensity, higher = more binding, comparable within an allelic series)","12.3 upbm affinity estimate (log intensity, higher = more binding, comparable within an allelic series)","8.56 upbm affinity estimate (log intensity, higher = more binding, comparable within an allelic series)"
CTAATTAC,"13.2 upbm affinity estimate (log intensity, higher = more binding, comparable within an allelic series)","12.8 upbm affinity estimate (log intensity, higher = more binding, comparable within an allelic series)","13.8 upbm affinity estimate (log intensity, higher = more binding, comparable within an allelic series)","13.2 upbm affinity estimate (log intensity, higher = more binding, comparable within an allelic series)","13.2 upbm affinity estimate (log intensity, higher = more binding, comparable within an allelic series)","12.2 upbm affinity estimate (log intensity, higher = more binding, comparable within an allelic series)","8.37 upbm affinity estimate (log intensity, higher = more binding, comparable within an allelic series)","10.1 upbm affinity estimate (log intensity, higher = more binding, comparable within an allelic series)","11.8 upbm affinity estimate (log intensity, higher = more binding, comparable within an allelic series)","12.9 upbm affinity estimate (log intensity, higher = more binding, comparable within an allelic series)","12 upbm affinity estimate (log intensity, higher = more binding, comparable within an allelic series)","9.51 upbm affinity estimate (log intensity, higher = more binding, comparable within an allelic series)","12 upbm affinity estimate (log intensity, higher = more binding, comparable within an allelic series)","11 upbm affinity estimate (log intensity, higher = more binding, comparable within an allelic series)","11.8 upbm affinity estimate (log intensity, higher = more binding, comparable within an allelic series)","10.5 upbm affinity estimate (log intensity, higher = more binding, comparable within an allelic series)","7.85 upbm affinity estimate (log intensity, higher = more binding, comparable within an allelic series)","7.95 upbm affinity estimate (log intensity, higher = more binding, comparable within an allelic series)","12.9 upbm affinity estimate (log intensity, higher = more binding, comparable within an allelic series)","8.5 upbm affinity estimate (log intensity, higher = more binding, comparable within an allelic series)"
ATAATTAG,"13.4 upbm affinity estimate (log intensity, higher = more binding, comparable within an allelic series)","13 upbm affinity estimate (log intensity, higher = more binding, comparable within an allelic series)","14.2 upbm affinity estimate (log intensity, higher = more binding, comparable within an allelic series)","13.4 upbm affinity estimate (log intensity, higher = more binding, comparable within an allelic series)","13.2 upbm affinity estimate (log intensity, higher = more binding, comparable within an allelic series)","12.3 upbm affinity estimate (log intensity, higher = more binding, comparable within an allelic series)","8.56 upbm affinity estimate (log intensity, higher = more binding, comparable within an allelic series)","10.3 upbm affinity estimate (log intensity, higher = more binding, comparable within an allelic series)","11.9 upbm affinity estimate (log intensity, higher = more binding, comparable within an allelic series)","12.9 upbm affinity estimate (log intensity, higher = more binding, comparable within an allelic series)","12.1 upbm affinity estimate (log intensity, higher = more binding, comparable within an allelic series)","9.82 upbm affinity estimate (log intensity, higher = more binding, comparable within an allelic series)","12.1 upbm affinity estimate (log intensity, higher = more binding, comparable within an allelic series)","11.2 upbm affinity estimate (log intensity, higher = more binding, comparable within an allelic series)","12 upbm affinity estimate (log intensity, higher = more binding, comparable within an allelic series)","10.8 upbm affinity estimate (log intensity, higher = more binding, comparable within an allelic series)","7.99 upbm affinity estimate (log intensity, higher = more binding, comparable within an allelic series)","8.28 upbm affinity estimate (log intensity, higher = more binding, comparable within an allelic series)","12.9 upbm affinity estimate (log intensity, higher = more binding, comparable within an allelic series)","8.75 upbm affinity estimate (log intensity, higher = more binding, comparable within an allelic series)"
CCCCGGCG,"6.58 upbm affinity estimate (log intensity, higher = more binding, comparable within an allelic series)","6.85 upbm affinity estimate (log intensity, higher = more binding, comparable within an allelic series)",–,"6.57 upbm affinity estimate (log intensity, higher = more binding, comparable within an allelic series)",–,–,"7.82 upbm affinity estimate (log intensity, higher = more binding, comparable within an allelic series)","7.05 upbm affinity estimate (log intensity, higher = more binding, comparable within an allelic series)",–,"7.76 upbm affinity estimate (log intensity, higher = more binding, comparable within an allelic series)",–,"6.61 upbm affinity estimate (log intensity, higher = more binding, comparable within an allelic series)",–,"7.73 upbm affinity estimate (log intensity, higher = more binding, comparable within an allelic series)","6.61 upbm affinity estimate (log intensity, higher = more binding, comparable within an allelic series)","7.68 upbm affinity estimate (log intensity, higher = more binding, comparable within an allelic series)",–,"6.51 upbm affinity estimate (log intensity, higher = more binding, comparable within an allelic series)",–,"7.81 upbm affinity estimate (log intensity, higher = more binding, comparable within an allelic series)"
